For test [1], the target named is T1, Serine/threonine-protein kinase Nek9 (Homo sapiens) (UniProt Q8TD19).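 Further: each value is a mean percent inhibition of NEK9.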
T1 sequence (whole entry): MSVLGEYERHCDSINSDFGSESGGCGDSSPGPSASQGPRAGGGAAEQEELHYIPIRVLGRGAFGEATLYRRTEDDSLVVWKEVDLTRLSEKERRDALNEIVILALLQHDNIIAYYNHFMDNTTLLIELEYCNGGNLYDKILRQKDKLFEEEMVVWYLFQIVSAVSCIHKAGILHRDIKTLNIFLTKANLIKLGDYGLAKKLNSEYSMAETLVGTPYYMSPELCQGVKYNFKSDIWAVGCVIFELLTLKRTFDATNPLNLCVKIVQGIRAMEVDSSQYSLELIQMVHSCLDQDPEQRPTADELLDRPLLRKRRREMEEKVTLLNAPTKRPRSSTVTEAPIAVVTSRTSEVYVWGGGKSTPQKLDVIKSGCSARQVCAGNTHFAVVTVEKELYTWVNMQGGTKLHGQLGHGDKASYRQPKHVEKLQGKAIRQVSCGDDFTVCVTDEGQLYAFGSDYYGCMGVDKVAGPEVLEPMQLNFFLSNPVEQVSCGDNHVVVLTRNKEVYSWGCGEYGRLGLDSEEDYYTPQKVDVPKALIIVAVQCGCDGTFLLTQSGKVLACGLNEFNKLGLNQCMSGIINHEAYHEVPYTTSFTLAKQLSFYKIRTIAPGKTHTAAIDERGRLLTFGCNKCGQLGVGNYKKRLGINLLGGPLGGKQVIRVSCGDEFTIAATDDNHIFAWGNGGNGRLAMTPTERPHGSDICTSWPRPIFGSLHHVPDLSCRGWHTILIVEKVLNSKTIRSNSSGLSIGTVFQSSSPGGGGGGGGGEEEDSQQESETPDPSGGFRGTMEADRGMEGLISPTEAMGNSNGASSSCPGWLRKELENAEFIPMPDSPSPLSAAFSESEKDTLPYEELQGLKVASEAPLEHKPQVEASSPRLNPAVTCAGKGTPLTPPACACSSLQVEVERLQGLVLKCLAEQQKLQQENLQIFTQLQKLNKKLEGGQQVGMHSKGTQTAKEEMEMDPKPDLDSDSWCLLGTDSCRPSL
Conditions: at 1 µM.

Test [2] deals with Serine/threonine-protein kinase PLK1 (Homo sapiens) (UniProt P53350). Conditions: at 0.1 µM.
Chain of Serine/threonine-protein kinase PLK1 (Homo sapiens) (P53350 whole entry): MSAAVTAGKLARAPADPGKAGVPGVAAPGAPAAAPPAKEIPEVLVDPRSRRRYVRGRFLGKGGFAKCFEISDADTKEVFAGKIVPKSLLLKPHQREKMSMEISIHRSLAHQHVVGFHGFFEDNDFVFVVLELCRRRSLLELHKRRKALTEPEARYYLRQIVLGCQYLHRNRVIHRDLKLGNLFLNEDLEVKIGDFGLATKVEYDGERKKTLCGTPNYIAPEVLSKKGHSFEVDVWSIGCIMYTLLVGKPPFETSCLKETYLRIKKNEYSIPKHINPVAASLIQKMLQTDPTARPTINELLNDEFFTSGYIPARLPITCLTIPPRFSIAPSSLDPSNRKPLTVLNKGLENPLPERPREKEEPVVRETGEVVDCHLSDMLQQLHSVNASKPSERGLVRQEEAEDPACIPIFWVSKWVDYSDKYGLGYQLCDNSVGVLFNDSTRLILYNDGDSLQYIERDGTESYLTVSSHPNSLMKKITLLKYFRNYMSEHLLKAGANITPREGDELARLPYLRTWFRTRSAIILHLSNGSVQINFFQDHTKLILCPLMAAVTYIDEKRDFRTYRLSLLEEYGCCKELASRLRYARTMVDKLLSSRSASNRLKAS
The target is the same in test [3]. To be noted: at 1 µM.
The target of test [4] is T2, Dual specificity protein kinase TTK (Homo sapiens) (UniProt P33981).
T2 sequence (whole entry): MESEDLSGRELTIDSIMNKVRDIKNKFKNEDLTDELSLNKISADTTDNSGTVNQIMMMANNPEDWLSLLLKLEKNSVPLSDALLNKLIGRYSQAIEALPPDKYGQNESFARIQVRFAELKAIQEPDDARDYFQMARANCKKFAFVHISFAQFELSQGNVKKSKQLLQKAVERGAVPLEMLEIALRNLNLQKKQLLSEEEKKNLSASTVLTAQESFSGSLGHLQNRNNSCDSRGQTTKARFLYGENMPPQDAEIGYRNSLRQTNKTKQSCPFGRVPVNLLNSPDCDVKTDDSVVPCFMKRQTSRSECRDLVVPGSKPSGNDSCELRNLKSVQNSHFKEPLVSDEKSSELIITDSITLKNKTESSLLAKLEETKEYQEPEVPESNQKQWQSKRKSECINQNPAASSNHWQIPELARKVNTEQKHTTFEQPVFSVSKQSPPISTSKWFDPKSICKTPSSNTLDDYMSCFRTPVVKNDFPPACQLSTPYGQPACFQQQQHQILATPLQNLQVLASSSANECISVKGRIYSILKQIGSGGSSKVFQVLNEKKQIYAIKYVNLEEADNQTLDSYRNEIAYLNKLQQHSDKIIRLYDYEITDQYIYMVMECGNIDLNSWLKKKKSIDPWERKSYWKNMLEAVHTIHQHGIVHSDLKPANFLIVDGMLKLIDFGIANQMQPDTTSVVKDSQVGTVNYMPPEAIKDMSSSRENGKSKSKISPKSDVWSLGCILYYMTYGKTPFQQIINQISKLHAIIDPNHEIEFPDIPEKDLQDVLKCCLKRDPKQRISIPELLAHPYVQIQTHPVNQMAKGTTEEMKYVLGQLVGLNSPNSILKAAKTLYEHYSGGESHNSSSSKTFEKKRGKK
Conditions: at 0.1 µM.

Test [5] has as its system T3, Receptor-type tyrosine-protein kinase FLT3 (Homo sapiens), P36888 [D835Y].
T3 sequence (whole entry): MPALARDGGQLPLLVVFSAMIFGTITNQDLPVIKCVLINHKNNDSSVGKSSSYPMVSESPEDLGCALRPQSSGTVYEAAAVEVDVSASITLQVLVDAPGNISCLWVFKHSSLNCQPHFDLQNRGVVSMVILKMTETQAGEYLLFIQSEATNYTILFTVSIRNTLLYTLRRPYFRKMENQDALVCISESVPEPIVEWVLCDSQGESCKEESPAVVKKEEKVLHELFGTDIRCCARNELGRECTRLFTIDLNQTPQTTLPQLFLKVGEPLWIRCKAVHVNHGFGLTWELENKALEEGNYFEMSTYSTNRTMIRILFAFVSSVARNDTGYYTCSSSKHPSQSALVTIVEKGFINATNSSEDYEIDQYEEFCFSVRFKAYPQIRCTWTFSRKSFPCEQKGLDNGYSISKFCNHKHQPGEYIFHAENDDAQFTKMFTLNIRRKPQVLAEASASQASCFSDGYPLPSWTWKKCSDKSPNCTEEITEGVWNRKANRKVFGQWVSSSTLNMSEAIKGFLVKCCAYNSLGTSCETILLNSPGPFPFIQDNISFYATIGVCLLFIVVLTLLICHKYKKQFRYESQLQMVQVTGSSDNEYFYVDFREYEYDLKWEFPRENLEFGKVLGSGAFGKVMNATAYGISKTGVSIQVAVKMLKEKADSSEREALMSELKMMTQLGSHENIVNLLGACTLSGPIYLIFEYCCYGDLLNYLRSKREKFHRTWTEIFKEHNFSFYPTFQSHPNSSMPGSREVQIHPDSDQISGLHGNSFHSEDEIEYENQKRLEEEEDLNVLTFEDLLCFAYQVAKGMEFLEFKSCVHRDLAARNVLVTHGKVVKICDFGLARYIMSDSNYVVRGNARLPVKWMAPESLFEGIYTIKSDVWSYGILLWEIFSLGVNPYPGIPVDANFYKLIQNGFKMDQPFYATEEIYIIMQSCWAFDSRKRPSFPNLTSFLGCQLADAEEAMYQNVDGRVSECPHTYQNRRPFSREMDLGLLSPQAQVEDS
To be noted: at 1 µM.

Test [6] has as its target Vascular endothelial growth factor receptor 3 (Homo sapiens) (UniProt P35916). To be noted: at 0.1 µM.
Test [7] has the same target. Conditions: at 1 µM.
In test [8] the target is Macrophage colony-stimulating factor 1 receptor (Homo sapiens) (UniProt P07333). Conditions: at 0.1 µM.
Chain of Macrophage colony-stimulating factor 1 receptor (Homo sapiens) (P07333 whole entry): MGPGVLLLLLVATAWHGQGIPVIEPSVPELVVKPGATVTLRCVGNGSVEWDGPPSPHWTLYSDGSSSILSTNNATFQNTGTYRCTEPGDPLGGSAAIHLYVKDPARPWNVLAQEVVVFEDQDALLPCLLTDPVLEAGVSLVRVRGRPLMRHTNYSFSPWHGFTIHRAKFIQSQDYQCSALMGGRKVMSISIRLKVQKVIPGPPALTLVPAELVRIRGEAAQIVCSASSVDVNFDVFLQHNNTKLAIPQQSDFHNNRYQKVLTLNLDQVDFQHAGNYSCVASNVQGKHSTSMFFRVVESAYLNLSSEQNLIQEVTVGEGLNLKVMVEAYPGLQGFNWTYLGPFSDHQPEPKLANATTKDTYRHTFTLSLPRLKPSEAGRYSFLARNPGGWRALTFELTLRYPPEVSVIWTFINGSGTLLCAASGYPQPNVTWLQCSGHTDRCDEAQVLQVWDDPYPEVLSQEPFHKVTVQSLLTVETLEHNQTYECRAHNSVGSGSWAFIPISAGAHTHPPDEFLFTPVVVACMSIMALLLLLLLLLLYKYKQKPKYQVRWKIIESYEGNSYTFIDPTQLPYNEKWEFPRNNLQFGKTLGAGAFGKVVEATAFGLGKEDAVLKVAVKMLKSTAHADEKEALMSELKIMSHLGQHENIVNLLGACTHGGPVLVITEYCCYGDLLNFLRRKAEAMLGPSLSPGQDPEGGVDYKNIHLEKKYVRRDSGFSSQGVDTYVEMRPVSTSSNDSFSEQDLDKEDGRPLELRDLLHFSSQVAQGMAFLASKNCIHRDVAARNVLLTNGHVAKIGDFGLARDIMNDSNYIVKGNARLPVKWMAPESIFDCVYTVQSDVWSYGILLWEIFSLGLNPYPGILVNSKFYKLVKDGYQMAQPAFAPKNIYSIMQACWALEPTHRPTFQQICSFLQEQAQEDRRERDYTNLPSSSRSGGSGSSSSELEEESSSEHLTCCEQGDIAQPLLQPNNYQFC
Test [9] shares this target. Conditions: at 1 µM.
The target of test [10] is Tyrosine-protein kinase Fyn (Homo sapiens) (UniProt P06241). Conditions: at 0.1 µM.
Chain of Tyrosine-protein kinase Fyn (Homo sapiens) (P06241 2-537 limits assumed): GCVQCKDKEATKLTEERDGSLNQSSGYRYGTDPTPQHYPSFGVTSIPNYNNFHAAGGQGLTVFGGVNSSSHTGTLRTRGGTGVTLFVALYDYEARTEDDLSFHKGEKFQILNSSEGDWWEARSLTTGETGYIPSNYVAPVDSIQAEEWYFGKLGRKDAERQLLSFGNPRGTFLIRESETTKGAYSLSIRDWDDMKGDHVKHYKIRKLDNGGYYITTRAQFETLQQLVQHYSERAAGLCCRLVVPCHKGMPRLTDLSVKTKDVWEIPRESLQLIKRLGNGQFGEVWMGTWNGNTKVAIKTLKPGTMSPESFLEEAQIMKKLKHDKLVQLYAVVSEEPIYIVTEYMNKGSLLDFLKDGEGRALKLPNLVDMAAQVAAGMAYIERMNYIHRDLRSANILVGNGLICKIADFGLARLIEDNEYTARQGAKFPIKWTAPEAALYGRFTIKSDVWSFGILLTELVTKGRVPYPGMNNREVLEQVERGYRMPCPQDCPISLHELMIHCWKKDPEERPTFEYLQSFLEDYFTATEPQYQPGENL
The target is the same in test [11]. To be noted: at 1 µM.
Test [12] has as its target Tyrosine-protein kinase HCK (Homo sapiens) (UniProt P08631). To be noted: at 0.1 µM.
Test [13] has the same target. To be noted: at 1 µM.
The target of test [14] is Insulin-like growth factor 1 receptor (Homo sapiens) (UniProt P08069). To be noted: at 0.1 µM.
The target is the same in test [15]. Conditions: at 1 µM.
Test [16] concerns the target Insulin receptor (Homo sapiens) (UniProt P06213). To be noted: at 0.1 µM.
Test [17] shares this target. To be noted: at 1 µM.
Test [18] concerns the target Insulin receptor-related protein (Homo sapiens) (UniProt P14616). Conditions: at 0.1 µM.
Test [19] has the same target. To be noted: at 1 µM.
The target of test [20] is T4, Tyrosine-protein kinase ITK/TSK (Homo sapiens) (UniProt Q08881).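 Further: mean percent inhibition of ITK from the GSK PKIS screen.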
T4 sequence (whole entry): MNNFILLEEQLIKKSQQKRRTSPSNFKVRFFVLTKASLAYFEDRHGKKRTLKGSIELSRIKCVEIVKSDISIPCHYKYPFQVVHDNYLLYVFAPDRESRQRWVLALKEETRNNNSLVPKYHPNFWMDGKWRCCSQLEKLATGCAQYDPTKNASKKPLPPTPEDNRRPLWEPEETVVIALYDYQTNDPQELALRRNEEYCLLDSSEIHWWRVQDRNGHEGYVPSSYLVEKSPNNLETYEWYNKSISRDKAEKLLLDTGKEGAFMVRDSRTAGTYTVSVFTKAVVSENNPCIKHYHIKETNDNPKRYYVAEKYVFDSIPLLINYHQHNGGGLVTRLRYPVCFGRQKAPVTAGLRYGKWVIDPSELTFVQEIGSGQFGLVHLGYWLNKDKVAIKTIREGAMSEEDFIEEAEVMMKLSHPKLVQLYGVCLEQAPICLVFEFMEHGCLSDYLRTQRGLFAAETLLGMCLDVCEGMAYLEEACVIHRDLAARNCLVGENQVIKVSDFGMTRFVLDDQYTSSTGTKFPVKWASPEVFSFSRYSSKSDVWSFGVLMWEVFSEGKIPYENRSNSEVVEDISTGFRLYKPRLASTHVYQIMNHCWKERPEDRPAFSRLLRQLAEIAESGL
To be noted: at 0.1 µM.

Chain of Tyrosine-protein kinase HCK (Homo sapiens) (P08631 2-526 limits assumed): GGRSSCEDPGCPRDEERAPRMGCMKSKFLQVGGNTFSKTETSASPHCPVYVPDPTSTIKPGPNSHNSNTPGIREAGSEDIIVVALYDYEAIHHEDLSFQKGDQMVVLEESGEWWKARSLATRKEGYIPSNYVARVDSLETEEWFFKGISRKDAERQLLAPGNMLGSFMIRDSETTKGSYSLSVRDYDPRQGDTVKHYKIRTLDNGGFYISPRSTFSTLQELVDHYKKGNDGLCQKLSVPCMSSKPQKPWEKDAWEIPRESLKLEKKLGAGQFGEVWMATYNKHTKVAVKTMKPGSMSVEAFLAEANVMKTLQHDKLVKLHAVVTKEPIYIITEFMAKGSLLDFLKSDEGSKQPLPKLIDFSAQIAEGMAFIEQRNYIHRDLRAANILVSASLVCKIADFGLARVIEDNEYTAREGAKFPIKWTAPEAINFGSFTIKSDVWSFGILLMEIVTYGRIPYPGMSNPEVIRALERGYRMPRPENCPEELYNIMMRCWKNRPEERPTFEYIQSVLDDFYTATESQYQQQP
Chain of Vascular endothelial growth factor receptor 3 (Homo sapiens) (P35916 whole entry): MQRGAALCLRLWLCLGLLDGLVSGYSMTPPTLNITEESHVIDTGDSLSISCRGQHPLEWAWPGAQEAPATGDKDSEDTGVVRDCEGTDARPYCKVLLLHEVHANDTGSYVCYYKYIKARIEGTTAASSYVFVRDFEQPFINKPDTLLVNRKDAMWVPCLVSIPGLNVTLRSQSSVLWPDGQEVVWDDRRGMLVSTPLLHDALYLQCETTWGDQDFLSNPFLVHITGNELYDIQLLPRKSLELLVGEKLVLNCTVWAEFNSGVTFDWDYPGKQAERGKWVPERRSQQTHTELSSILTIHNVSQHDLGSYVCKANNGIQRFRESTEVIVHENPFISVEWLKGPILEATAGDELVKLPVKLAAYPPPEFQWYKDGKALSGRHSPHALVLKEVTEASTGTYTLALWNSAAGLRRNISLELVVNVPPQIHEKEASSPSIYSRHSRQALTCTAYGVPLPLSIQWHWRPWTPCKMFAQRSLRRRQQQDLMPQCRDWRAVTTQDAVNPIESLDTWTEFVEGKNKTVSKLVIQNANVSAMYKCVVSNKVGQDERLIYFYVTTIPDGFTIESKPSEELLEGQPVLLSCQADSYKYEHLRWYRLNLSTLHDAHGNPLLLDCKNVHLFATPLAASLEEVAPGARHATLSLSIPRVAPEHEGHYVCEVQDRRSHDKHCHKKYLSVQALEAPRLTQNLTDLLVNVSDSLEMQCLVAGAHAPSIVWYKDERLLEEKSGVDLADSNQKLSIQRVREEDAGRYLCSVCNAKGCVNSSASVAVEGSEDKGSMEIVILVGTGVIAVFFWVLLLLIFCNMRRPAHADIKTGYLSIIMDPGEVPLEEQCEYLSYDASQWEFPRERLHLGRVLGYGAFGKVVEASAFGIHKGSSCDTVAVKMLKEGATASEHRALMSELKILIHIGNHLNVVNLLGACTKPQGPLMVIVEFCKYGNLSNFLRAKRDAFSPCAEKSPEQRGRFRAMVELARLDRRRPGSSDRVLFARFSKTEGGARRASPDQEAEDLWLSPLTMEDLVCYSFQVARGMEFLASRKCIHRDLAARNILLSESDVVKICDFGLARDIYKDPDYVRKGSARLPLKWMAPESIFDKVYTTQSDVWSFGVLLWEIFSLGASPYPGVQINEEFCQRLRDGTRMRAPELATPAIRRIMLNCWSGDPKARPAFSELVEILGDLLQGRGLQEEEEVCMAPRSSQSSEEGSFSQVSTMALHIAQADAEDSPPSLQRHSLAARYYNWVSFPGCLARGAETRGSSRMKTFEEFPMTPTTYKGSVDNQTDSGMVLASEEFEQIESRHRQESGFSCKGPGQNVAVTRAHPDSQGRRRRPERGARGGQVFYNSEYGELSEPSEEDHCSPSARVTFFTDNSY

The term inhibition denotes the drop in the measured response relative to a control, in per cent. Consider `Cc1ccc(C(=O)NC2CCCCC2)cc1-c1ccc(C(=O)NCC2CC2)cc1`, for which the inhibition in test [1] was -4.93%; in [2] it was 3%; in test [3], 2.23%; in test [4] it was 2.82%; in [5], -1.53%; in test [6] it was 3.84%. Also, the inhibition is 5.49% in test [7]; -0.58% in test [8]; 5.17% in test [9]; -0.84% in test [10]; 0.78% in [11]; 5.78% in test [12]. In addition, the inhibition in test [13] amounted to 7.52%; in test [14], 1.73%; in [15], 5.21%; in test [16] it was 3.35%; in test [17], 1.48%; in test [18], 3.13%. Besides, the inhibition in test [19] came out at 2.14%; in [20], 1.95%.
Regarding `[O-][S+]1CCN(Cc2ccc(-c3ccc4ncnc(Nc5ccc(OCc6ccccc6)c(F)c5)c4c3)o2)CC1`, the inhibition in test [1] was 4.38%; in [2], 2.17%; in [3], 1.22%; in test [4] it was 5.89%; in [5] it was 1.92%; in test [6], -0.55%. Further, the inhibition was found to be 0.47% in [7]; 0.26% in test [8]; 3.3% in test [9]; 0.67% in [10]; 9.16% in test [11]; 3.37% in test [12]. The inhibition was 7.23% in [13]; 4.94% in test [14]; 2.99% in [15]; 4.18% in [16]; 4.1% in test [17]; 0.94% in [18]. Also, the inhibition in test [19] came to 2.32%; in test [20], 1.08%.
For the compound `Nc1nc(-c2ccc3c(c2)C(=Cc2cc(Br)c(O)c(Br)c2)C(=O)N3)cs1`, the inhibition in test [1] was found to be 8.59%; in test [2], 0.43%; in test [3], 3.62%; in [4], 2.39%; in test [5], 3.47%; in [6], 4.68%. The inhibition is 6.47% in test [7]; -1.81% in test [8]; 2.56% in test [9]; -0.03% in [10]; 8.82% in test [11]; -1.41% in test [12]. Also, the inhibition is 7.14% in [13]; -1.89% in [14]; 0.82% in test [15]; 1.87% in test [17]; -3.05% in [18]; -2.21% in test [19]. In addition, the inhibition in test [20] was 0.01%.
On to `Fc1cccc(COc2ccc(Nc3ncnc4cc(-c5ccc[nH]5)sc34)cc2Cl)c1`, for which the inhibition was 9.08% in test [1]; 3.81% in test [2]; 3.54% in test [3]; 9.76% in test [4]; 1.35% in [5]; 0.63% in test [8]. Moreover, the inhibition in [9] is 8.96%; in test [10] it was -2.98%; in [11], 4.86%; in [12], 3.68%; in [13] it was 9.04%; in test [14] it was -6.59%. The inhibition is -4.84% in test [15]; 5.37% in [16]; 6% in test [17]; -0.19% in [18]; 0.95% in test [19]; -2.3% in test [20].

Source of the values: ChEMBL document CHEMBL1961873, “Compounds: GSK PKIS; Assays: Nanosyn kinase panel” (2012).
